The list is not random: actives were taken first. Their share in the collection is about 4.7%.
D1 antag: blocks dopamine activation of the human D1 receptor. P21728. HEK293 TREx D1 cells, calcium flux, dopamine EC80; stronger effect = lower value. activity change, negative = inhibition, % at 10 µM. hit rate 3.2% among 360,000. AID 504652; in the data active = activity change below about -30%; note: % is set by controls: 0 for no effect and ±100 for the full control effect
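Calcium flux readout: force-coupled, inducible Hek293 Trex D1 line, cells induced overnight at 30 C with tetracycline, dye-loaded 30–90 min at RT. Antagonism scored against EC80 dopamine challenge given 180 s after compound.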
TRHR agonist: activates the human TRH receptor; P34981; TRHR cells, calcium flux fluo-8, FDSS agonist mode; activation, % at 2 µM; hit rate 0.18% among 360,000; AID 493084; note: 0% is about no effect
Target sequence (P34981 whole entry, looked up): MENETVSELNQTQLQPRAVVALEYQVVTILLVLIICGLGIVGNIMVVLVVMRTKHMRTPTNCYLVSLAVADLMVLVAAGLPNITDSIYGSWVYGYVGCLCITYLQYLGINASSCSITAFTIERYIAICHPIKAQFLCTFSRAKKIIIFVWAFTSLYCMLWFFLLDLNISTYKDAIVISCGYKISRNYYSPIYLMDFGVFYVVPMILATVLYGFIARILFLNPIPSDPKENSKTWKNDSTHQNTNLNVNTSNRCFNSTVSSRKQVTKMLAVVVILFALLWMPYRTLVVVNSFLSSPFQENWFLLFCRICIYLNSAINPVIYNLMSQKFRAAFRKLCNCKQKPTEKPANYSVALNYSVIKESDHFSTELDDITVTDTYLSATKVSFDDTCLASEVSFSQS
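TRHR-expressing cells, plated overnight in medium with 10% serum, were loaded with fluo-8 calcium dye at room temperature. After a 10 s baseline, library compound was pin-added and calcium release was recorded kinetically (ex 480/em 530) as agonist response.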
D1 agonist: human D1 receptor agonism; activation, % at 2 µM; HEK293 T-REx D1 cells, calcium flux, agonist mode; P21728; hit rate 1% among 360,000; note: 0% is about no effect
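Tetracycline-induced HEK293 TREx D1 cells, force-coupled to calcium signalling, were dye-loaded with a no-wash calcium kit. Compound was pin-added after a 10 s baseline. Fluorescence was read kinetically at 1 cycle/s for 180 s, with calcium rises flagged as agonism.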
D1 potentiator: enhances dopamine response at the human D1 receptor; hit rate 0.036% among 360,000; potentiation, % at 10 µM; HEK293 TREx D1 cells, calcium flux, dopamine EC20 potentiation; P21728; in the data active = potentiation above about 30%; note: 0% is about no effect
TRHR enhancer: TRH receptor (human) allosteric enhancement | TRHR cells, fluo-8 calcium fluorescence, EC20 TRH enhancement | hit rate 0.66% among 360,000 | enhancement, % at 2 µM | AID 493056; in the data active = enhancement above about 30%; note: 0% is about no effect
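TRHR-expressing cells loaded with fluo-8 calcium dye were read kinetically (ex 480/em 530) during compound addition, then stimulated with an EC20 of TRH (10 nM final). Enhancement of the Gq-mediated intracellular calcium response was scored.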
* hit, by the source's call; nt = not tested or not shown. Cut-off read from the data, not from the text of the source, unless noted: active = activation above about 30%; inactive = the rest.

SMILES | D1 antag | TRHR agonist | D1 agonist | D1 potentiator | TRHR enhancer
N#Cc1c(C(F)(F)F)cc(-c2ccco2)nc1SCc1ccncc1 | -10 | 14 | 37* | -3 | -5
c1ccc(-c2cc(-c3nn4c(-c5ccco5)nnc4s3)c3ccccc3n2)cc1 | 26 | -2 | 4 | -6 | -6
CN1CCN(c2ccc(NC(=O)c3cccc(OCc4ccccc4)c3)cc2)CC1 | -64* | -1 | 14 | -8 | 3
C=Cn1cc[n+](CC(=O)c2ccc(Br)cc2)c1 | 0 | 1 | 4 | -6 | -10
CCCSc1nc2c(c(=O)[nH]1)C(c1ccc(F)cc1F)CC(=O)N2 (stereo not drawn) | -1 | 0 | 37* | 2 | -10
CCOc1cccc2sc(N(CCCN(C)C)C(=O)c3ccc(S(=O)(=O)N(C)Cc4ccccc4)cc3)nc12 | -48* | 1 | 42* | 4 | 1
Oc1c(C=C2N=c3ccccc3=N2)sc(=S)n1C1CCCC1 | -71* | 0 | 5 | 8 | -1
C/C(=N\NC(=S)NCC(C)(C)C)c1cc(F)cc(F)c1O | -85* | 1 | 22 | -11 | 7
Cc1ccc(Cl)cc1-n1ncc2c(NCCCc3ccccc3)ncnc21 | -36* | 1 | 8 | -3 | -5
O=C(NCc1ccco1)c1c(F)c(F)c(F)c(C(=O)NCc2ccco2)c1F | -33* | 0 | 1 | -2 | -6
CCCCCCCCCCCC(=O)NC(Cc1ccc(OC)c([N+](=O)[O-])c1)C(=O)O (stereo not drawn) | -48* | 1 | 137* | -10 | -2
CCOC(=O)CC1=C(C(=O)OCC)C(c2cccnc2)C(C#N)=C(N)O1 (stereo not drawn) | 9 | 0 | 1 | -6 | 33*
COC(=O)c1cc(NC(=O)c2cccc(Cl)c2)c(=O)oc1/C=C/Nc1cc(C)cc(C)c1 | -34* | 38* | 102* | 2 | -3
O=C(Nc1nnc(SCc2ccc(Cl)cc2)s1)c1cnccn1 | -36* | 0 | 4 | 0 | 3
COc1ccc(-c2nc3ccccc3n2Cc2ccc(Cl)cc2)cc1 | -32* | -1 | 25 | -3 | 1
Cc1ccc(OCC(=O)Nc2cccc(OCc3cc(=O)n4ccccc4n3)c2)cc1C | -1 | 0 | -1 | 0 | 3
CC(C)NC(=O)c1onc(CSc2ccccc2)c1C(=O)O | 1 | 1 | -1 | 1 | 31*
Cc1ccc(NC2=CC(=O)CC(C)(C)C2)cc1F | -18 | 0 | 0 | 1 | -1
Cc1nc(N2CCN(Cc3ccccc3)CC2)nc2c1C(=O)CC(c1ccco1)C2 (stereo not drawn) | -32* | 0 | 1 | -3 | 4
Cc1ccc(C)c(N2CCN(C(=O)CCS(=O)(=O)c3cc4c(cc3Cl)NC(=O)CO4)CC2)c1 | -2 | 0 | 0 | 4 | 14
Cc1c(Cl)cccc1-c1ccc(/C=C(\C#N)c2nc3ccccc3[nH]2)o1 | 6 | -2 | 58* | -3 | 12
CCOc1ccc(-c2oc3cc(Cl)ccc3c(=O)c2O)cc1OC | 20 | 78* | 96* | -1 | -11
O=S(=O)(Nc1cccc2cccnc12)C1CC1 | 14 | 0 | 0 | 10 | 3
Cc1ccccc1Cn1c(=O)n(Cc2ccc3c(c2)OCO3)c(=O)c2oc3ccccc3c21 | -7 | 0 | 0 | 1 | -5
Cn1nc(C(=O)NCCCN2CCCCC2)c2c1-c1ccccc1SC2 | -30* | 2 | 5 | -5 | -11
SMILES | D1 antag | TRHR agonist | D1 agonist | D1 potentiator | TRHR enhancer
CCc1ccccc1N1C(=O)N(C)c2ccccc2S1(=O)=O | -8 | 0 | -1 | 1 | -3
CCCCN(C(=O)c1ccc(C)c(S(=O)(=O)N2CCOCC2)c1)c1c(N)n(CCCC)c(=O)[nH]c1=O | 2 | 0 | 2 | 8 | 6
COc1ccc(NC(=S)NC(C)Cc2cccs2)cc1 (stereo not drawn) | 4 | -1 | 2 | -1 | 12
Cc1nc(N)nc(N)c1/C=C/C(C)(C)c1ccc(Cl)cc1 | -20 | 1 | 38* | -9 | 24
O=C(C1COc2ccccc2O1)N1CCN(c2nc3ccc([N+](=O)[O-])cc3s2)CC1 (stereo not drawn) | -24 | 0 | 6 | 0 | -7
Cc1ccc(Sc2cc(C(=O)NCCCN(C)C)c3ccccc3n2)cc1 | -10 | -2 | 34* | -2 | -1
CC(=O)N1CCCc2ccc(NS(=O)(=O)c3cccc(Cl)c3)cc21 | 1 | 0 | 7 | 0 | 4
Cc1c(C(=O)NCc2ccccc2CN2CCCC2)oc2ccccc12 | -43* | 0 | 0 | -17 | 1
Cc1ccc(Cn2c(=O)c3c(nc4n3CCN4c3cc(C)cc(C)c3)n(C)c2=O)cc1 | 7 | 0 | -1 | -4 | -7
COc1ccc(CC(=O)Nc2cc(-c3cn4cccnc4n3)ccc2OC)cc1 | -2 | 0 | 0 | -4 | -2
Cc1ccc(CNC(=O)C2CCN(C(=O)c3cnn(-c4ccccc4)c3-n3cccc3)CC2)cc1 | -3 | 0 | 1 | -5 | 8
Cc1ccc(NC(=O)C(C)OC(=O)c2ccc(Cl)nc2)cc1S(=O)(=O)N1CCOCC1 (stereo not drawn) | 3 | 0 | 4 | -4 | -5
COc1ccc(/C=C/c2nc(C#N)c(NCc3ccc(C)cc3)o2)cc1OC | -17 | -2 | -2 | -1 | -5
Cc1nc(-c2ccccc2)sc1C(=O)NN | -21 | 1 | 2 | 5 | -4
CCOc1ccccc1NC(=O)c1c(NC(=O)C(C)Oc2ccc(Cl)cc2)sc2c1CCCCC2 (stereo not drawn) | 7 | -1 | 0 | 0 | -2
COc1ccc(S(=O)(=O)NC(C)C(=O)Nc2cccc(C(C)=O)c2)cc1 (stereo not drawn) | -43* | 0 | 1 | -3 | -2
CC1CCCCN1C(=O)c1ccc(OC2CCN(S(=O)(=O)N(C)C)CC2)cc1 (stereo not drawn) | -24 | 1 | 11 | 0 | -3
O=C1/C(=C\c2ccc(O)cc2)SC(=S)N1Cc1ccccc1 | 0 | 8 | 27 | -6 | 3
COc1cc(OC)cc(C(=O)NC(=S)Nc2cccnc2)c1 | -5 | -1 | 1 | -6 | 2
COc1ccc(CCNC(=O)c2cc(-c3ccc(C)cc3O)n[nH]2)cc1OC | -1 | 0 | 4 | -4 | 28
O=C(CCn1cnnn1)Nc1ccc(F)cc1 | -28 | 0 | 3 | -2 | -8
Cn1c(=O)c2c(ncn2CCOc2ccc(F)cc2)n(C)c1=O | -14 | 1 | 8 | -10 | -3
CSc1ccc(/C=C/C(=O)N2CCN(c3ccccn3)CC2)cc1 | -22 | 1 | 3 | -10 | 1
Cc1cccc(C)c1NC(=O)N1CCCCCCC1 | 6 | 0 | 1 | -2 | 39*
CCOC(=O)/C=C1/N(C)c2ccccc2C1(C)C | -3 | 0 | 1 | 1 | 0

Source: PubChem BioAssay (National Center for Advancing Translational Sciences (NCATS))
